Compounds with a hit are over-represented: about 3.4% of the library has one in this group of screens.
MITF primary = blocks human microphthalmia-associated transcription factor. O75030. AlphaScreen MITF homodimerization, bead proximity signal. inhibition, % at 2.6 µM. 650,000 compounds, 0.91% hits. AID 1259374; in the data active = inhibition above about 50%;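 also: 0% = vehicle wells with protein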
TEAD-YAP inh = TEAD-YAP interaction inhibition | HEK-TIYL cells, TEAD-Gal4/YAP UAS-luciferase luminescence | inhibition, % at 9.12 µM | 640,000 compounds, 1.4% hits | AID 1259422; in the data active = inhibition above about 32%;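 also: 0% = median of test compound wells and 100% = reference inhibitor wells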
GPR151 activ = activates the human receptor GPR151; AID 1508602; 650,000 compounds, 1% hits; PathHunter beta-arrestin GPR151 cells, luminescence; activation, % at 11.2 µM; in the data active = activation above about 4.9%;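 also: 0% = median of compound wells and 100% = cells with positive control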
FBW7 act = activators of human E3 ligase FBW7 | Q969H0 | AlphaScreen FBW7–phospho-cyclin E peptide binding, activator screen | normalized activity (activation), % at 26.1 µM | 650,000 compounds, 0.13% hits | AID 1259310; in the data active = normalized activity above about 1.9%;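 also: purified mutant Fbw7 with reduced substrate affinity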
Target sequence (Q969H0 whole entry, looked up): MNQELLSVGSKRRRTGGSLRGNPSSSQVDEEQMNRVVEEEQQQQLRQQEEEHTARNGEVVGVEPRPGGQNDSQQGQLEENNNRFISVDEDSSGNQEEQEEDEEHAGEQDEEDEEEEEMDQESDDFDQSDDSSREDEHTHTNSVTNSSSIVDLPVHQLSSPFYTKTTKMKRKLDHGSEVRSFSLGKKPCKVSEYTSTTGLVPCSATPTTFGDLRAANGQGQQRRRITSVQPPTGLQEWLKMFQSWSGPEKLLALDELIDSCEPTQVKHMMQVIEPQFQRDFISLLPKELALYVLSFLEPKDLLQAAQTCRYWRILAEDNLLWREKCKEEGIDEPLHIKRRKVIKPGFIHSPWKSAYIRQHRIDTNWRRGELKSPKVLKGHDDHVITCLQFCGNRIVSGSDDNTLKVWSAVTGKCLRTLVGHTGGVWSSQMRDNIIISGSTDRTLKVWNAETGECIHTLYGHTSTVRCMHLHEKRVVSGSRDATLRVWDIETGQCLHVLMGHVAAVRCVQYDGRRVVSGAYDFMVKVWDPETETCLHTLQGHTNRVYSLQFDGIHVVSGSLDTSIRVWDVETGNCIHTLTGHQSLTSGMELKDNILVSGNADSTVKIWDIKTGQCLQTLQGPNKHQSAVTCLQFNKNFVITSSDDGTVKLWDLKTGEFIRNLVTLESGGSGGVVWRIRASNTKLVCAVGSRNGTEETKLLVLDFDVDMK
GPR151 conf act = confirmation of human GPR151 activators; shares compounds with GPR151 activ; GPR151 PathHunter beta-arrestin cells, luminescence, 90 min; % of EA-reagent control over plate median; activation, % at 11.2 µM; 6,700 tested, under 10 active; AID 1508609;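 active = mean percent activation across replicates above the confirmation screen cutoff of 4.91%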
GPR119 ag = GPR119 activation, counter-screen for GPR151 activators; shares compounds with GPR151 activ; GPR119 PathHunter beta-arrestin cells, luminescence, 90 min; 0 = compound-well median, 100 = enzyme-acceptor control; activation, % at 11.2 µM; 6,700 compounds, 0.3% hits; AID 1508611;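 active = mean percent activation in the counterscreen above 29.09%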;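 also: counterscreen on off-target GPR119 to flag nonselective hits from the GPR151 activator screen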
Active calls of the source: *; ! = repeats disagree.

How did Cc1cc(C(=O)/C=C/c2ccc(OCC(=O)O)cc2)c(C)s1 do in these assays?
MITF primary: 2; TEAD-YAP inh: 4; GPR151 activ: 6.1*; FBW7 act: 0; GPR151 conf act: 0; GPR119 ag: -4

What do the screens show for `Cc1ccc(NC(=O)c2ccc(CNc3c(N4CCOCC4)c(=O)c3=O)cc2)cc1F`?
MITF primary: 1; TEAD-YAP inh: -7; GPR151 activ: 5.0*; FBW7 act: 0; GPR151 conf act: 0; GPR119 ag: -9

What do the screens show for `O=C(c1ccccc1)c1ccc(-n2ccnc2)c([N+](=O)[O-])c1`?
MITF primary: 8; TEAD-YAP inh: 3; GPR151 activ: 7.3*; FBW7 act: 0; GPR151 conf act: 0; GPR119 ag: 3

How did CCOC(=O)c1ccc(N2C(=O)C(=O)/C(=C(/O)c3ccc(OC)cc3)C2c2ccc(C)cc2)cc1 (stereo unspecified) do in these assays?
MITF primary: -4; TEAD-YAP inh: 3; GPR151 activ: -1; FBW7 act: 0

How did COc1cc(CO)ccc1OCC(=O)NC(C)(C)C do in these assays?
MITF primary: -3; TEAD-YAP inh: -7; GPR151 activ: 2; FBW7 act: 0

What do the screens show for `CC(C)C(c1nnnn1Cc1ccccc1)N1CCN(C2CCCC2)CC1` (stereo unspecified)?
MITF primary: 3; TEAD-YAP inh: 4; GPR151 activ: 9.0*; FBW7 act: 0; GPR151 conf act: -1; GPR119 ag: -3

Results for CC(=O)c1nn(-c2cccc(Cl)c2)cc1C(=O)c1cccs1 ?
MITF primary: 9; TEAD-YAP inh: -2; GPR151 activ: 6.4*; FBW7 act: 0; GPR151 conf act: 0; GPR119 ag: -8

How did CCCCOc1ccc(C(=O)N/C(=C/c2ccc([N+](=O)[O-])cc2)C(N)=O)cc1 do in these assays?
MITF primary: 1; TEAD-YAP inh: 6; GPR151 activ: 0; FBW7 act: 0

Results for CC(=O)CCc1ccc(OCC(=O)NC2CCCC(C)C2C)cc1 (stereo unspecified) ?
MITF primary: -12; TEAD-YAP inh: -9; GPR151 activ: -1; FBW7 act: 0

How did COc1cc(CN2CCN(CC3CC=CCC3)CC2)cc(OC)c1O (stereo unspecified) do in these assays?
MITF primary: 4; TEAD-YAP inh: -2; GPR151 activ: 2; FBW7 act: 0

How did Cc1cc2ncn(-c3ncnc4sc5c(c34)CCCC5)c2cc1C do in these assays?
MITF primary: 5; TEAD-YAP inh: -22; GPR151 activ: 4.9*; FBW7 act: 1; GPR151 conf act: 2; GPR119 ag: 13

Results for CCC(C)NC(=O)C1C2C(=O)N(Cc3ccccc3)CC23C=CC1(C)O3 (stereo unspecified) ?
MITF primary: 9; TEAD-YAP inh: 8; GPR151 activ: 8.7*; FBW7 act: 0; GPR151 conf act: 0; GPR119 ag: -8

What do the screens show for `CC(=O)Nc1sc(N/N=C/c2cccc(Cl)c2)nc1-c1cccs1`?
MITF primary: 9; TEAD-YAP inh: 9; GPR151 activ: 7.5*; FBW7 act: 0; GPR151 conf act: 0; GPR119 ag: 4

What do the screens show for `O=C1c2c(Cl)c(Cl)c(Cl)c(Cl)c2C(=O)N1c1ccc2nc(-c3ccccc3)oc2c1`?
MITF primary: 5; TEAD-YAP inh: -11; GPR151 activ: 0; FBW7 act: 0

What do the screens show for `O=C(N/N=C/c1ccccc1O)C(F)(F)F`?
MITF primary: 0; TEAD-YAP inh: -60; GPR151 activ: 0; FBW7 act: 0

How did COc1ccccc1NC(=O)c1c(OC)cccc1OC do in these assays?
MITF primary: -8; TEAD-YAP inh: 15; GPR151 activ: -1; FBW7 act: 0

Results for COCCN1Cc2cc3cc(C)ccc3nc2OCC1=O ?
MITF primary: 14; TEAD-YAP inh: -2; GPR151 activ: 7.2*; FBW7 act: 0; GPR151 conf act: 1; GPR119 ag: -4

Results for CCOC(=O)c1sc2nc(SCC(=O)c3ccc(Cl)cc3)n(Cc3cccs3)c(=O)c2c1C ?
MITF primary: -12; TEAD-YAP inh: 10; GPR151 activ: 5.1*; FBW7 act: 0; GPR151 conf act: 1; GPR119 ag: 8

Results for CC(=O)c1ccc(NC(=S)NC(=O)c2ccccc2F)cc1 ?
MITF primary: 12; TEAD-YAP inh: -67; GPR151 activ: 15*; FBW7 act: 0; GPR151 conf act: 0; GPR119 ag: 5

How did COc1ccc(/C=C2/C(=O)NC(=S)N(c3cccc(Cl)c3)C2=O)cc1O do in these assays?
MITF primary: 22; TEAD-YAP inh: -7; GPR151 activ: -2; FBW7 act: 0

What do the screens show for `Cc1ccc(NC(=O)C(Sc2ccccc2)c2ccccc2)cc1[N+](=O)[O-]` (stereo unspecified)?
MITF primary: 14; TEAD-YAP inh: -2; GPR151 activ: 8.4*; FBW7 act: 0; GPR151 conf act: 0; GPR119 ag: -10

What do the screens show for `Fc1ccccc1NC(=S)NCc1ccco1`?
MITF primary: 5; TEAD-YAP inh: -2; GPR151 activ: -1; FBW7 act: 0

Results for CCN(CC)c1nc(Nc2cc(OC)c(OC)c(OC)c2)nc(Nc2cc(OC)c(OC)c(OC)c2)n1 ?
MITF primary: 5; TEAD-YAP inh: 11; GPR151 activ: 2; FBW7 act: 0

How did CCOC(=O)c1c(NC(=S)NC(=O)c2cccs2)sc(C)c1C do in these assays?
MITF primary: 4; TEAD-YAP inh: 2; GPR151 activ: 2; FBW7 act: 0

What do the screens show for `COc1ccccc1C1C(C(=O)Nc2ccccn2)=C(C)NC2=C1C(=O)CC(C)(C)C2` (stereo unspecified)?
MITF primary: 5; TEAD-YAP inh: -3; GPR151 activ: 0; FBW7 act: 0

How did Cc1ccc(C)c(NC(=O)C23CCC(C)(C(=O)C2=O)C3(C)C)c1 (stereo unspecified) do in these assays?
MITF primary: 1; TEAD-YAP inh: -3; GPR151 activ: 3; FBW7 act: 0

Results for Cc1cc(C)c(C#N)c(SC/C=C/CSc2nc(C)cc(C)c2C#N)n1 ?
MITF primary: -19; TEAD-YAP inh: -8; GPR151 activ: -1; FBW7 act: 0

Results for COc1ccc(Nc2nc3nonc3nc2Nc2ccc(OC)cc2)cc1 ?
MITF primary: -7; TEAD-YAP inh: 10; GPR151 activ: 0; FBW7 act: 0

How did c1ccc(CNc2nc(Nc3ccncc3)nc3c2ncn3-c2ccccc2)cc1 do in these assays?
MITF primary: -1; TEAD-YAP inh: -3; GPR151 activ: 6.6*; FBW7 act: 0; GPR151 conf act: -1; GPR119 ag: -14

High-throughput results as filed in PubChem.
